The source of these data is PubChem BioAssay (NCI).

What all share (test): NCI-60 one-dose screen, 48 h (100 = growth as untreated, 0 = no growth, -100 = all killed)
What all share (settings): 10 µM unless noted

Assay [1] relates to NCI-H226 lung.
For assay [2], the system named is NCI-H322M lung.
Assay [3] relates to HOP-62 NSCLC.
The test system of assay [4] is NCI-H460 lung.
The test system of assay [5] is HOP-92 NSCLC.
Assay [6] has as its system NCI-H522 lung.
The test system of assay [7] is A549/ATCC NSCLC.
Assay [8] has as its system 786-0 renal.
The test system of assay [9] is COLO 205 colon.
Assay [10] has as its system DU-145 prostate.
The test system of assay [11] is K-562 leukemia.
For assay [12], the system named is MALME-3M melanoma.
Assay [13] deals with MDA-MB-231 breast.
The subject of assay [14] is RXF 393 renal.
The subject of assay [15] is SF-268 CNS.
Assay [16] relates to SF-295 CNS.
Assay [17] concerns SF-539 CNS.
In assay [18] the test system is UACC-257 melanoma.
The subject of assay [19] is M14 melanoma.

Values joined by “and” are separate entries in the source; they are usually repeats but may differ in a detail not shown here. Equal values may be shown once. The panel holds about 83,000 compounds, 20% with a hit somewhere; the sample as a whole holds those more often.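 Activity criterion: percent growth below 10, measured after cells in 96-well plates were exposed to a single compound concentration for 48 hours.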 Active and inactive are the calls of the source.

As to `O=[N+]([O-])c1ccccc1/C=N\Nc1ccccc1`, the growth is 89.4% (inactive) and 97.8% (inactive) in [1]; 86.5% (inactive) and 78.3% (inactive) in [2]; 90% (inactive) and 90.6% (inactive) in [3]; 91.2% (inactive) and 97.4% (inactive) in [4]; 72.2% (inactive) in assay [5]; 68.2% (inactive) and 62.3% (inactive) in assay [6]. In addition, the growth in [7] is 81.4% (inactive) and 81.6% (inactive); in assay [8], 86.6% (inactive) and 101% (inactive); in [9], 94.4% (inactive) and 105% (inactive); in [10], 97.7% (inactive) and 103% (inactive); in [11], 37.9% (inactive) and 40.2% (inactive); in [12], 98.7% (inactive) and 116% (inactive). The growth in assay [13] is 74.1% (inactive) and 65% (inactive); in assay [14] it was 110% (inactive) and 105% (inactive); in assay [15], 78.5% (inactive) and 89.5% (inactive); in assay [16], 102% (inactive) and 76.9% (inactive); in assay [17], 88.1% (inactive) and 106% (inactive); in assay [18], 94.3% (inactive) and 103% (inactive). Besides, the growth in assay [19] is 50.1% (inactive) and 70.9% (inactive).
Regarding `N#CCCOc1ccccc1`, the growth in assay [1] was 110% (inactive); in assay [4], 105% (inactive); in assay [5], 84.6% (inactive); in assay [6], 87.7% (inactive); in assay [7], 96.7% (inactive); in assay [8] it was 98.2% (inactive). In addition, the growth in assay [9] was 106% (inactive); in assay [10] it was 117% (inactive); in assay [11] it was 89.6% (inactive); in [12] it was 95.1% (inactive); in [13], 108% (inactive); in [14], 114% (inactive). Further, the growth was 102% (inactive) in [15]; 101% (inactive) in assay [16]; 96.2% (inactive) in assay [17]; 92.6% (inactive) in assay [18]; 97.9% (inactive) in [19].
Consider `CNC(=O)c1cccnc1`, for which the growth in [1] was 107% (inactive); in assay [2] it was 110% (inactive); in assay [4], 109% (inactive); in assay [5], 109% (inactive); in assay [6] it was 91.4% (inactive); in assay [7], 92.8% (inactive). Moreover, the growth was 99.6% (inactive) in [8]; 121% (inactive) in assay [9]; 116% (inactive) in [10]; 86.8% (inactive) in assay [12]; 102% (inactive) in assay [13]; 114% (inactive) in [14]. For the same compound, the growth is 103% (inactive) in [15]; 100% (inactive) in assay [16]; 100% (inactive) in assay [17]; 92.4% (inactive) in [18]; 104% (inactive) in assay [19].
Take `CC(=O)C(/C=N/C(N)=O)=C(/C)O`: the growth in [1] is 111% (inactive); in assay [2], 113% (inactive); in [4], 116% (inactive); in [5], 119% (inactive); in [6] it was 99.6% (inactive); in assay [7], 99.6% (inactive). Moreover, the growth in [8] was 104% (inactive); in assay [9], 120% (inactive); in [10], 118% (inactive); in assay [12], 106% (inactive); in [13], 96.5% (inactive); in assay [14] it was 114% (inactive). Also, the growth was 109% (inactive) in assay [15]; 101% (inactive) in assay [16]; 103% (inactive) in assay [17]; 97.3% (inactive) in assay [18]; 108% (inactive) in assay [19].
In the case of `O=C(Nc1ccc(Br)cc1)c1cc(Br)ccc1O`, the growth is 18.2% (inactive) and -33.2% (active) in [1]; -15.9% (active) and 1.23% (active) in assay [2]; 20.2% (inactive) and -5.46% (active) in assay [3]; 2.62% (active) and 3.86% (active) in assay [4]; -23% (active) and -12% (active) in [5]; -13.8% (active) and 2.52% (active) in assay [6]. Further, the growth in [8] was 0.723% (active) and 2.62% (active); in assay [9], 92.9% (inactive) and -42.3% (active); in assay [10] it was 19.9% (inactive) and 8.81% (active); in assay [11] it was 9.25% (active) and -22.8% (active); in [12], -31.4% (active) and -27.8% (active); in [13], -36.1% (active) and -21.9% (active). The growth in [14] is 2.31% (active) and 38.3% (inactive); in assay [15] it was 9.39% (active) and 9.12% (active); in assay [16] it was -22.6% (active) and -16.5% (active); in [17] it was 18.3% (inactive) and -1.29% (active); in [18] it was 14% (inactive) and 8.51% (active); in assay [19] it was 8.56% (active) and 8.13% (active).
In the case of `Cc1ccc(S(=O)(=O)Nc2ccc3cc([N+](=O)[O-])ccc3c2[N+](=O)[O-])cc1`, the growth in assay [1] was 67.6% (inactive) and 95.5% (inactive); in assay [2], 93% (inactive) and 93.1% (inactive); in assay [3], 92.7% (inactive) and 95% (inactive); in [4], 76.4% (inactive) and 91.3% (inactive); in assay [5] it was 27.9% (inactive) and -8.68% (active); in assay [6], 54.6% (inactive) and 85.3% (inactive). Moreover, the growth in assay [7] is 77.7% (inactive) and 91.2% (inactive); in [8] it was 72.2% (inactive) and 85.9% (inactive); in assay [9] it was 106% (inactive) and 96.6% (inactive); in [10] it was 90.9% (inactive) and 106% (inactive); in assay [11], 81.8% (inactive) and 29% (inactive); in assay [12], 62.6% (inactive) and 90.9% (inactive). Also, the growth in [13] was 98.8% (inactive) and 95.1% (inactive); in assay [14] it was 93.2% (inactive) and 102% (inactive); in assay [15], 81.8% (inactive) and 94.8% (inactive); in assay [16] it was 38.9% (inactive) and 53.1% (inactive); in assay [17], 89.8% (inactive) and 111% (inactive); in assay [18] it was 82.3% (inactive) and 97% (inactive). For the same compound, the growth in assay [19] was 95.5% (inactive) and 95% (inactive).
